High-throughput results (PubChem BioAssay)
Cycloheximide cs – Cycloheximide Counterscreen for Small Molecule Inhibitors of Shiga Toxin; cell reporter, cycloheximide protein synthesis inhibition counterscreen; max response, %; actives 12% (n = 300,000); in the data active = max response mostly above about 13%, no sharp cut-off; inactive = mostly below about 14%; also: read at 38.3 µM for the half of the compounds with a filed dose; 0% is about no effect
Shiga inhibitor – A qHTS for Small Molecule Inhibitors of Shiga Toxin. Vero cells, Shiga toxin protein synthesis inhibition reporter. inhibition, % at 38.7 µM. actives 9.2% (n = 290,000). AID 2315, 2010; in the data active = inhibition mostly above about 28%, no sharp cut-off; inactive = mostly below about 43%; also: 0% is about no effect
Sm TGR inh – qHTS Assay for the Inhibitors of Schistosoma Mansoni Peroxiredoxins; Potency, µM (titrated, usually from 114 µM), without a hit: at the top dose activity change, negative = inhibition, most hits filed as inhibitors; Schistosoma mansoni thioredoxin glutathione reductase (TGR), Q962Y6; actives 3% (n = 360,000); purified TGR, DTNB reduction, TNB absorbance 405 nm; also: potency is read from the fitted curve at half-maximal effect; % is scaled to controls: 0 for no effect and ±100 for the full control effect; nearly all actives have a fitted effect of over 60% in size
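Kinetic colorimetric format: TGR-catalysed, NADPH-driven DTNB reduction monitored via TNB absorbance. Enzyme dispensed at 20 nM; compound exposure 15 min at room temperature before reaction start.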
Tb PYK inh – qHTS of Trypanosoma Brucei Inhibitors | pyruvate kinase (Trypanosoma brucei), Q57TT1 | TbPYK enzyme, Kinase-Glo Plus ATP luminescence, 45 min | Potency, µM (titrated, usually from 76.8 µM), for inactives: at the top dose activity, negative = inhibition, hits mostly inhibitors | actives 0.12% (n = 410,000) | AID 624173, 2012; also: potency is read from the fitted curve at half-maximal effect; % is scaled to controls: 0 for no effect and ±100 for the full control effect; nearly all actives have a fitted effect of over 50% in size
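Glycolytic pyruvate kinase of T. brucei was incubated with substrate, test compound and 130 uM ADP for 45 minutes at room temperature. Luminescent Kinase-Glo Plus signal was measured after 10 minutes.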
LmPK inhibitor – qHTS Assay for Inhibitors of Leishmania Mexicana Pyruvate Kinase (LmPK) | purified LmPK, Kinase-Glo ATP luminescence, 1 h | Q27686 | Potency, µM (highest dose often 57.5 µM), for inactives: top-dose activity change, negative = inhibition, hits mostly inhibitors | actives 0.37% (n = 290,000) | AID 1721, 2009; also: potency is read from the fitted curve at half-maximal effect; % is scaled to controls: 0 for no effect and ±100 for the full control effect
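Screened at intermediate enzyme activity to detect both inhibitors and activators: LmPK at 0.1 nM, with a 0.5 nM enzyme column as activation reference. PEP 0.5 mM, ADP 0.1 mM; ATP detected by luminescence after 1 h.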
FBPA Giardia inh – qHTS Assay for Inhibitors of Fructose-1,6-bisphosphate Aldolase from Giardia Lamblia; A8B2U2; AID 2451, 2010; purified Giardia FBPA; actives 0.71% (n = 290,000); Potency, µM (highest dose often 59.6 µM), inactives show top-dose activity, negative = inhibition, actives largely listed as inhibitors; also: potency is read from the fitted curve at half-maximal effect; % is scaled to controls: 0 for no effect and ±100 for the full control effect; nearly all actives have a fitted effect of over 55% in size
Target sequence (A8B2U2 whole entry, looked up): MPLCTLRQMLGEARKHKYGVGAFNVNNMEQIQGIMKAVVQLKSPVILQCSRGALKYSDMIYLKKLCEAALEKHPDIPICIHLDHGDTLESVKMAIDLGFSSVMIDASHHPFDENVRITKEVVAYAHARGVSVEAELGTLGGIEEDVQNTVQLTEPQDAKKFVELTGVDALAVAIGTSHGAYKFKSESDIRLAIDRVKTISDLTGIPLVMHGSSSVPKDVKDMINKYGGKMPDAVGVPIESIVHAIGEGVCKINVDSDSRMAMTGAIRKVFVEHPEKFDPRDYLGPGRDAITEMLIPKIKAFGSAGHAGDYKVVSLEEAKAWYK
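40 nM FBPA preincubated 10 min at RT with compound (up to 57.5 uM final), then substrate plus GAPDH/TPI/NAD/arsenate coupling and diaphorase/resazurin added. Fluorescence read after 20 min at RT, 525/598 nm.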
An asterisk follows results filed as active; [ ] = dose if it differs, or a comment. Only a selection was taken, and hits are over-represented in it overall. Unless noted, calls follow the shape of the dose curve; as a rule, active = well fitted curve in the direction sought with a large enough effect; inconclusive = small, poorly fitted or top-dose-only effect, or another doubt; inactive = no such curve, though single readings can be large; an effect the other way counts as inactive or inconclusive.

For O=C(NCCc1ccc(F)cc1)c1cccc(NC(=O)c2ccccc2)c1 the results were Cycloheximide cs 23.2*, Shiga inhibitor 43.6, Sm TGR inh 0.2%, Tb PYK inh 7.2%, LmPK inhibitor -3.0% and FBPA Giardia inh 0.7%.
For Cc1ccc(C(=O)Nc2cccc(OCc3cc(=O)n4c5c(sc4n3)CCCC5)c2)cc1 the results were Sm TGR inh 5.2% and Tb PYK inh -0.4%.
`CCOC(=O)CN1C(=O)S/C(=C/c2cc(C)n(C)c2C)C1=O` gave Tb PYK inh -4.4%.
Screening CCc1noc(-c2ccc(N(C)Cc3ccc(OC)cc3)c([N+](=O)[O-])c2)n1 returned Sm TGR inh 0.9% and Tb PYK inh -4.3%.
`CC1=C(c2ccc(Cl)cc2)[N+](=O)C(C)(C)N1[O-]` gave Cycloheximide cs -4.6, Shiga inhibitor -3.7, Sm TGR inh 20µM*, Tb PYK inh -9.5%, LmPK inhibitor -2.1% and FBPA Giardia inh -1.7%.
Screening CCn1c(=O)c(C(=O)CN(C)CC(=O)Nc2ccccc2Br)c(N)n(Cc2ccccc2)c1=O returned Sm TGR inh 4.5% and Tb PYK inh 4.0%.
For CC(C)C(NC(=O)OCc1ccccc1)C(=O)OCC(=O)NCc1ccco1 (configuration not stated) the results were Cycloheximide cs -0.8, Shiga inhibitor -13.2, Sm TGR inh 28.2µM*, Tb PYK inh -15.6%, LmPK inhibitor -1.9% and FBPA Giardia inh 0.0%.
`CCOc1ccc(C(=O)Nc2nc(C)c(C(=O)OC)s2)cc1` gave Cycloheximide cs 34.9*, Shiga inhibitor 51.3*, Sm TGR inh 18.7%, Tb PYK inh -1.7%, LmPK inhibitor -10.5% and FBPA Giardia inh 4.2%.
For O=C(Nc1ccc(N2CCCC2)c(Cl)c1)c1ccccc1F the results were Tb PYK inh -2.9%.
`CC(=O)c1cccc(NS(=O)(=O)c2c(C)nc3sc(C)cn3c2=O)c1` gave Sm TGR inh 2.8% and Tb PYK inh -5.1%.
`Cc1ccc(OCc2cc(C(=O)N(C)CCc3ccccn3)no2)cc1C` gave Cycloheximide cs 82.9*, Shiga inhibitor 108.6*, Sm TGR inh 3.1%, Tb PYK inh -10.4%, LmPK inhibitor 6.4% and FBPA Giardia inh 0.4%.
For CC(=O)Cc1nsc(NC(=O)c2ccc(COc3ccccc3)o2)n1 the results were Cycloheximide cs 3.6, Shiga inhibitor -15.1, Sm TGR inh 44.7µM*, Tb PYK inh 0.0%, LmPK inhibitor 2.2% and FBPA Giardia inh 10.6%.
`Cc1ccc(NC(=O)Cc2ccc(-n3c(C)nc4cccnc43)cc2)cc1C` gave Sm TGR inh -10.9% and Tb PYK inh -4.7%[15.4 µM].
Cc1[nH]c2ccc(C(=O)N3CCN(c4ccccc4F)CC3)cc2c1C was read as Sm TGR inh -3.3% and Tb PYK inh -1.6%[15.4 µM].
COc1ccccc1NC(=O)CN1C(=O)C(c2ccc(F)cc2)=NC12CCCCC2 was read as Sm TGR inh 3.4% and Tb PYK inh 0.5%.
